Consider seven molecules from PubChem BioAssay (NCI).

Some test systems named below: SK-MEL-2 melanoma; EKVX NSCLC; SN12C renal; UO-31 renal; TK-10 renal; ACHN renal; CAKI-1 renal; A498 renal; CCRF-CEM leukemia; MOLT-4 leukemia; SR leukemia; RPMI-8226 leukemia; OVCAR-8 ovarian; OVCAR-5 ovarian; OVCAR-4 ovarian; SK-OV-3 ovarian; IGROV1 ovarian; OVCAR-3 ovarian; HS 578T breast; NCI/ADR-RES ovarian.
Test in all cases: NCI-60 one-dose screen, 48 h (100 = growth as untreated, 0 = no growth, -100 = all killed)
What all share (details): 10 µM unless noted

Compounds without any hit were thinned out: in the full panel of roughly 83,000, 20% have a hit.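 Assay: single dose, 48 h. Readout: percent growth (0 = no net growth; negative = cell death). Active: <10.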 Unmarked numbers belong to inactive results. Calls of active or inactive are those of the source.

On to `N#Cc1c(-c2ccc(F)cc2)cc(-c2cccc(Cl)c2)[nH]c1=O`, for which the growth with SK-MEL-2 melanoma is 78.6%; in the experiment on EKVX NSCLC, 66.9%; with SN12C renal, 60.3%; with UO-31 renal it was 54.3%; in the experiment on TK-10 renal, 54.3%; in the experiment with ACHN renal, 49.4%. In addition, the growth in the experiment on CAKI-1 renal was 52.1%; in the experiment with A498 renal it was 80.4%; with CCRF-CEM leukemia, 71.9%; in the experiment on MOLT-4 leukemia it was 88.3%; with SR leukemia, 113%; in the experiment on RPMI-8226 leukemia, 42.1%. The growth in the experiment on OVCAR-8 ovarian is 53.4%; in the experiment with OVCAR-5 ovarian, 112%; in the experiment with OVCAR-4 ovarian, 28%; with SK-OV-3 ovarian it was 79.3%; in the experiment with IGROV1 ovarian, 62.8%; in the experiment on OVCAR-3 ovarian it was 7.21% (active). Also, the growth in the experiment on HS 578T breast is 46%; with NCI/ADR-RES ovarian it was 71.2%.

`CC(C)=CCC[C@](C)(O)C1CC[C@]2(C)[C@@H]1CC[C@@H]1[C@@]3(C)CC/C(=N\OCCC#N)C(C)(C)[C@@H]3CC[C@]12C` (some centres not stated): the growth with SK-MEL-2 melanoma is 100%; with EKVX NSCLC, 72.4%; with SN12C renal, 80%; in the experiment on UO-31 renal, 60.5%; with TK-10 renal, 105%; with ACHN renal it was 90.3%. Besides, the growth in the experiment on CAKI-1 renal was 77.5%; in the experiment with A498 renal it was 72.8%; with CCRF-CEM leukemia it was 75.8%; in the experiment on MOLT-4 leukemia it was 77.5%; with SR leukemia it was 61.6%; with RPMI-8226 leukemia, 36%. The growth is 85.1% with OVCAR-8 ovarian; 99.1% in the experiment on OVCAR-5 ovarian; 79.9% in the experiment with OVCAR-4 ovarian; 84.3% with SK-OV-3 ovarian; 97.4% with IGROV1 ovarian; 93.2% in the experiment with OVCAR-3 ovarian. Moreover, the growth was 92.9% in the experiment on HS 578T breast and 97.7% in the experiment with NCI/ADR-RES ovarian.

For the molecule `O=C(Nc1ccccc1C(F)(F)F)C1=NCCCCN1`, the growth in the experiment with SK-MEL-2 melanoma is 104%; with EKVX NSCLC, 93.1%; in the experiment on SN12C renal it was 98%; in the experiment with UO-31 renal, 86.2%; in the experiment on TK-10 renal it was 98.8%; in the experiment with ACHN renal, 103%. For the same molecule, the growth with CAKI-1 renal was 96.6%; in the experiment on A498 renal, 97.1%; in the experiment on CCRF-CEM leukemia, 102%; with MOLT-4 leukemia it was 99.2%; in the experiment on SR leukemia, 102%; in the experiment with RPMI-8226 leukemia, 99.6%. Moreover, the growth in the experiment with OVCAR-8 ovarian is 99.9%; in the experiment with OVCAR-5 ovarian, 94.7%; with OVCAR-4 ovarian, 99%; in the experiment on SK-OV-3 ovarian it was 108%; in the experiment with IGROV1 ovarian, 101%; in the experiment on OVCAR-3 ovarian, 101%. In addition, the growth in the experiment with NCI/ADR-RES ovarian is 103%.

For `C#CC#CC#CC#CC#CC#CC#CC#CC[C@@H]1OC[C@H](COC(=O)O[C@@H](C(=O)O[C@H]2C[C@@]3(O)[C@@H](OC(=O)c4ccccc4)[C@@H]4[C@]5(OC(C)=O)CO[C@@H]5C[C@H](O)[C@@]4(C)C(=O)[C@H](OC(C)=O)C(=C2C)C3(C)C)[C@@H](NC(=O)c2ccccc2)c2ccccc2)O1`, the growth with SK-MEL-2 melanoma is 44.2%; in the experiment on EKVX NSCLC it was 65.8%; with SN12C renal it was 38.6%; with UO-31 renal it was 99.6%; with TK-10 renal it was 93.3%; in the experiment with ACHN renal, 79.3%. Moreover, the growth in the experiment on CAKI-1 renal was 71%; in the experiment with A498 renal, 21.3%; in the experiment on CCRF-CEM leukemia, 13.8%; in the experiment with MOLT-4 leukemia, 30.9%; in the experiment with SR leukemia, 20.5%; in the experiment on RPMI-8226 leukemia, 9.65% (active). Also, the growth is 33.8% in the experiment on OVCAR-8 ovarian; 24.3% with OVCAR-5 ovarian; 62.9% in the experiment on OVCAR-4 ovarian; 51.7% in the experiment with SK-OV-3 ovarian; 32.6% with IGROV1 ovarian; 7.3% (active) in the experiment on OVCAR-3 ovarian. The growth is 5.42% (active) in the experiment on HS 578T breast and 102% with NCI/ADR-RES ovarian.

Consider `Cc1c(C(=O)C(SC(=S)N2CCOCC2)SC(=S)N2CCOCC2)nnn1-c1ccc([N+](=O)[O-])cc1`, for which the growth in the experiment with SK-MEL-2 melanoma was 106%; with EKVX NSCLC, 113%; with SN12C renal, 96.4%; in the experiment with UO-31 renal, 74.7%; in the experiment with TK-10 renal, 100%; in the experiment on ACHN renal, 98%. Moreover, the growth in the experiment on CAKI-1 renal is 94.9%; with A498 renal, 128%; in the experiment with CCRF-CEM leukemia it was 67.9%; with MOLT-4 leukemia, 91.1%; with SR leukemia, 69.7%; in the experiment with RPMI-8226 leukemia, 90.1%. The growth with OVCAR-8 ovarian is 99.1%; with OVCAR-5 ovarian, 102%; with OVCAR-4 ovarian it was 109%; in the experiment with IGROV1 ovarian, 98%; in the experiment with OVCAR-3 ovarian, 108%; with HS 578T breast, 123%. Moreover, the growth with NCI/ADR-RES ovarian is 111%.

Consider `O=C(Nc1ccc2c(c1)-c1ccccc1C2)C1CC(=O)N(c2ccc3c(c2)OCO3)C1` (configuration not stated), for which the growth was 89.2% [50 µM] with SK-MEL-2 melanoma; 78.1% [50 µM] in the experiment with EKVX NSCLC; 73% [50 µM] with SN12C renal; 97.7% [50 µM] in the experiment with UO-31 renal; 60.6% [50 µM] in the experiment on TK-10 renal; 64.5% [50 µM] in the experiment with ACHN renal. Also, the growth with CAKI-1 renal was 61% [50 µM]; with A498 renal, 26.1% [50 µM]; with CCRF-CEM leukemia it was 100% [50 µM]; in the experiment on MOLT-4 leukemia, 99.7% [50 µM]; in the experiment on SR leukemia, 77.2% [50 µM]; in the experiment with RPMI-8226 leukemia, 81.8% [50 µM]. The growth in the experiment on OVCAR-8 ovarian is 28.5% [50 µM]; in the experiment with OVCAR-5 ovarian, 83.5% [50 µM]; with OVCAR-4 ovarian, 2.45% [50 µM] (active); in the experiment on SK-OV-3 ovarian it was 76.1% [50 µM]; with IGROV1 ovarian, 80.5% [50 µM]; in the experiment with OVCAR-3 ovarian it was 31.3% [50 µM]. For the same molecule, the growth in the experiment with HS 578T breast is 31.7% [50 µM]; in the experiment with NCI/ADR-RES ovarian, 58.9% [50 µM].

Take `COc1ccc2c(c1)c(-c1nc(-c3cn(C)c4ccncc34)cs1)cn2C`: the growth is 112% in the experiment on SK-MEL-2 melanoma; -36.7% (active) with EKVX NSCLC; 94.2% in the experiment on SN12C renal; 71.2% in the experiment with UO-31 renal; 79.7% with TK-10 renal; 95% in the experiment with ACHN renal. In addition, the growth in the experiment with CAKI-1 renal was 75.6%; with A498 renal, 90.9%; with CCRF-CEM leukemia, -27.9% (active); in the experiment on MOLT-4 leukemia, -31.1% (active); with SR leukemia, -26.1% (active); with RPMI-8226 leukemia it was -48% (active). For the same molecule, the growth in the experiment with OVCAR-8 ovarian was -3.91% (active); with OVCAR-5 ovarian, -16.7% (active); with OVCAR-4 ovarian it was -3.39% (active); in the experiment with SK-OV-3 ovarian, 119%; in the experiment on IGROV1 ovarian, -2.51% (active); in the experiment with OVCAR-3 ovarian, -77.6% (active). Further, the growth with NCI/ADR-RES ovarian was 10.2%.
